Here are results for 62 compounds from PubChem BioAssay AID463075 (University of Pittsburgh Molecular Library Screening Center, 2010).

Molecules are shown by their SMILES. The campaign covered roughly 220,000 compounds. About 150 (0.068%) were called active.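 The calls were made as follows: active = activation, meaning protection from cell death, of at least 50% relative to plate controls; inactive = activation below 50%.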 The list comes from a sample in which actives are over-represented; it also holds similar structures and randomly drawn compounds.

This experiment in a line: inhibitors of TNF-alpha triggered necroptosis, primary screen, cell-based, Jurkat FADD-/-, single concentration (AID 463075).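 Also: necroptosis triggered by 40 ng/mL TNF-alpha added together with compound.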 The settings on record: Jurkat FADD-/- TNF necroptosis rescue, ATP luminescence, 24 h; at 10 µM; active compounds read high; 0 = TNF only, 100 = no-TNF cells.
As for `COC(=O)C1CCN(CC(N)=O)CC1`, the activation (protection from cell death) is 1.78% (inactive).
Consider `CCN=c1sc(C(=O)Nc2ccccc2)c(C)n1CC`, for which the activation (protection from cell death) is 1.57% (inactive).
With `O=C(Nc1ccc(F)cc1)c1cc2c(s1)CCCC2`, the activation (protection from cell death) is -1.43% (inactive).
In the case of `CCCOc1ccc(Cc2c(Cl)nc(SC)nc2NC)cc1` it was -4.22% (inactive); in that of `COC(=O)CCNC(=O)c1ccc2[nH]c(C)c(C)c2c1`, -0.237% (inactive); in that of `COc1ccc(-n2c(C)nn(CC3CC3)c2=O)cc1`, 68.3% (active).
For `O=C(COC(=O)Cc1ccc(Br)cc1)Nc1c(F)c(F)c(F)c(F)c1F`, the activation (protection from cell death) is -0.784% (inactive).
`O=C(C1=C[C@H](c2coc3ccccc3c2=O)C[C@H](OCc2ccc(CO)cc2)O1)N1CCOCC1`: the activation (protection from cell death) was 0.365% (inactive).
With `CC(=O)Nc1ccn(Cc2c(F)cccc2Cl)n1`, the activation (protection from cell death) was 88% (active).
The figure for `O=C(CCc1ccccc1)Nc1ncc([N+](=O)[O-])s1` is 9.81% (inactive); for `Cc1cccc(N=Nc2c(O)[nH]c3ccc(F)cc23)c1` it is 1.19% (inactive); for `Cc1ccc(S(=O)(=O)N2CCN(CC(=O)N/N=C/c3cc([N+](=O)[O-])ccc3Cl)CC2)cc1` it is 4.63% (inactive).
`CCOc1cc(CNCCN(C)C)c(Cl)cc1OCC(=O)NCCc1ccccc1`: the activation (protection from cell death) is -1.03% (inactive).
In the case of `Cc1ccccc1-n1nc(C)c2c1N=C1C(Cl)=CC(Cl)=CN1C2c1ccc(C(=O)O)cc1` (configuration not stated) it was 1.37% (inactive); in that of `CN(C(=O)COc1ncnc2c1cnn2-c1ccccc1)C1CCCCC1`, -0.83% (inactive).
As for `N#Cc1c(-c2ccc(Cl)cc2)c2c([nH]c1=S)CCCC2`, the activation (protection from cell death) was -2.48% (inactive).
In the case of `O=C(NC(=O)N1CCSCC1)c1c(Cl)cccc1Cl`, the activation (protection from cell death) was 3.73% (inactive).
As for `Cc1nnsc1C(=O)NCc1c(F)cccc1Cl`, the activation (protection from cell death) is 72.6% (active).
The figure for `COc1ccc(/C=C/C(=O)c2cc(Br)ccc(=O)c2O)cc1` is -1.56% (inactive); for `Cc1nonc1C(=O)N/N=C/c1ccc(O)cc1` it is 1.53% (inactive); for `C=CCNC(=O)c1sc(SC)cc1-c1ccc(Cl)cc1` it is -2.68% (inactive).
`COc1ccc(-n2c(SC)nc(O)cc2=O)cc1`: the activation (protection from cell death) is 0.231% (inactive).
Turning to `COc1ccc(N(CC(=O)NC2CCCCC2)S(=O)(=O)c2c(C)[nH]c(=O)[nH]c2=O)cc1`, the activation (protection from cell death) was -0.527% (inactive).
In the case of `CCn1c2ccccc2c2cc(CC(N)=O)ccc21` it was -1.12% (inactive).
Consider `CCOC(=O)/C=c1\s/c(=C\c2ccc(C#N)cc2)c(=O)n1CC(=O)Nc1cccc(C)c1C`, for which the activation (protection from cell death) was 0.5% (inactive).
Take `O=C(c1ccc(S(=O)(=O)c2ccccc2)cc1)N1CCCCCC1`: the activation (protection from cell death) is 1.36% (inactive).
The figure for `C/C(CCc1ccccc1)=N\NC(=O)c1ccc(CN2CCOCC2)cc1` is 0.488% (inactive).
On to `CC(C)(C)C(=O)N1CCC[C@@]1(CO)C(=O)O`, for which the activation (protection from cell death) is 1.03% (inactive).
As to `CC1CCc2c(nc3ncnn3c2Nc2ccc(OC(F)(F)F)cc2)C1` (configuration not stated), the activation (protection from cell death) was -5.14% (inactive).
In the case of `CCCCS(=O)c1snnc1C` (configuration not stated) it was -0.406% (inactive); in that of `Cc1ccc(CC2S/C(=C(/C#N)C(=O)N3CCOCC3)N(c3ccccc3)C2=O)cc1` (configuration not stated), -0.961% (inactive); in that of `CCn1c2ccccc2c2cc(NC(=O)C/C(C)=N/NC(=O)c3ccccc3N)ccc21`, -9.27% (inactive).
Consider `O=C(CCCOc1ccc(Cl)cc1Cl)NNC(=O)C1CCC1`, for which the activation (protection from cell death) was 3.99% (inactive).
With `CCOC(=O)C1=C(CC)Nc2ccccc2N=C1NC(=O)c1cccc(S(=O)(=O)N2CCCC2)c1`, the activation (protection from cell death) was -3.1% (inactive).
On to `CCc1ccc(C2C(C#N)=C(N)N(N3CCOCC3)C3=C2C(=O)CC(C)(C)C3)s1` (configuration not stated), for which the activation (protection from cell death) was 0.137% (inactive).
Regarding `S=C(Nc1ccc(Br)cc1Cl)NC1CCN(Cc2ccccc2)CC1`, the activation (protection from cell death) is 1.9% (inactive).
For the compound `C=CCNc1nc(N)c(C(=C(C#N)C#N)c2ccccc2)s1`, the activation (protection from cell death) is -6.24% (inactive).
`CCOC(=O)c1c(CC(C)C)csc1/N=C/C1=C(O)CCCC1=O`: the activation (protection from cell death) was 2.28% (inactive).
In the case of `Cc1nnsc1C(=O)Nc1cccc(Cl)c1C` it was 5.62% (inactive).
As for `O=C(CC1C(=O)NCCN1Cc1ccc(-c2ccccc2)cc1)NCc1ccncc1` (configuration not stated), the activation (protection from cell death) was 0.134% (inactive).
Regarding `NC(=O)c1ccc(NC(=O)COC(=O)C(Cc2ccccc2)NC(=O)c2ccccc2)cc1` (configuration not stated), the activation (protection from cell death) was 0.97% (inactive).
For the compound `COc1ccc(Br)cc1C(=O)Nc1cccc(C)c1C`, the activation (protection from cell death) is 0.986% (inactive).
In the case of `CCNc1nc(NCC)nc(N/N=C/c2ccc(O)c(OC)c2)n1` it was 22.3% (inactive).
The figure for `CS(=O)(=O)c1ccc2nc(NC(=O)c3ccc(N4CCCC4=O)cc3)sc2c1` is -0.943% (inactive); for `CCOC(=O)C1=C(c2ccccc2)NC(=S)NC1c1ccc(Cl)cc1` (configuration not stated) it is -2.28% (inactive).
In the case of `CC(C)(C)c1ccc(/C=C2\SC(=O)N=C2N)cc1` it was 2.08% (inactive); in that of `Cc1csc(Nc2ccc(Cl)cc2)[n+]1-c1ccc(Cl)cc1`, 52.7% (active); in that of `COc1ccccc1C(=O)CSc1cccc[n+]1[O-]`, -0.693% (inactive).
Take `CCN(CC)C(=O)CSc1nnc(CNc2ccc(F)cc2)n1Cc1ccco1`: the activation (protection from cell death) was 0.256% (inactive).
Consider `COc1cc(OC)cc(-c2cc3nc(C4CCN(C(=O)OC(C)(C)C)CC4)cc(=O)n3[nH]2)c1`, for which the activation (protection from cell death) was 1.03% (inactive).
For the compound `COc1ccc(NC(=O)C2=C(C)NC(=O)NC2c2ccccc2[N+](=O)[O-])cc1` (configuration not stated), the activation (protection from cell death) is 0.73% (inactive).
Consider `COc1cccc(CC(=O)N2CCCC(CCC(=O)N3CCN(c4ccccn4)CC3)C2)c1` (configuration not stated), for which the activation (protection from cell death) is 2.68% (inactive).
The figure for `COc1ccc(S(=O)(=O)Nc2ccc(F)cc2)c(C)c1C` is -1.23% (inactive); for `c1ccc(C2c3[nH]c4ccccc4c3CCN2Cc2cccn2-c2cccnc2)nc1` (configuration not stated) it is -0.81% (inactive); for `Cc1nc(N2CCOCC2)sc1C(=O)NN` it is 0.605% (inactive).
Consider `CN(C(=O)CSc1nc(C2CC2)nc2ccccc12)c1nc(-c2ccccc2)cs1`, for which the activation (protection from cell death) is 0.753% (inactive).
Consider `CCc1ccccc1NC(=O)CN(c1ccc(OC)cc1OC)S(=O)(=O)c1ccccc1[N+](=O)[O-]`, for which the activation (protection from cell death) was 0.342% (inactive).
Consider `COc1ccc(CC(=O)NCc2nnc(SCC(=O)Nc3ncc(C)s3)n2C)cc1`, for which the activation (protection from cell death) was 1.73% (inactive).
With `COCCCNC(=O)C1CCC(CNS(=O)(=O)c2ccc(OC)cc2)CC1` (configuration not stated), the activation (protection from cell death) is 1.04% (inactive).
Take `COc1ccc(Cl)cc1NC(=O)[C@@H]1CCCN1C(=O)c1cccs1`: the activation (protection from cell death) is 2.67% (inactive).
`Cc1c(CN2CCCCC2)c(O)n(CCO)c(=O)c1C#N`: the activation (protection from cell death) is -0.121% (inactive).
Take `O=C(NC(Cc1c[nH]c2ccccc12)C(=O)N/N=C/c1ccc(Br)cc1)c1cccs1` (configuration not stated): the activation (protection from cell death) is -2.26% (inactive).
